Data: PubChem BioAssay (NCATS)
“And” between values parts separate entries of the source, which are not always exact repeats. Equal entries are not always repeated. Inconclusive results are not listed. The source made the active and inactive calls. Calls follow the shape of the dose curve; as a rule, active = well fitted curve in the direction sought with a large enough effect; inconclusive = small, poorly fitted or top-dose-only effect, or another doubt; inactive = no such curve, though single readings can be large; an effect the other way counts as inactive or inconclusive.

Columns and labels:
[1] = Viability qHTS for spleen associated tyrosine kinase inhibitor (SYKi) naive MV4-11 cells (AID 1963823); conditions: MV4-11 AML viability, CellTiter-Glo luminescence, 72 h; series mostly up to 45 µM; also: nearly all actives have a fitted effect of over 40% in size
Summary of the method: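 In this viability screen, compounds acted on SYK inhibitor naive MV4-11 cells for three days (72 hr, 37 C). Remaining viable cells were measured by CellTiter-Glo luminescence following a 10 min room-temperature development.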

[2] = Viability qHTS for spleen associated tyrosine kinase inhibitor (SYKi) drug resistant MV4-11 cells (AID 1963824); conditions: SYKi-resistant MV4-11 viability, CellTiter-Glo, 72 h; series mostly up to 45 µM; also: nearly all actives have a fitted effect of over 35% in size
Summary of the method: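 CellTiter-Glo luminescence, read 10 min after reagent addition, reports viability after a 72 hr compound exposure. Cells are an MV4-11 line made resistant to SYK inhibition, seeded at 500 per well onto compound-containing plates.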

[3] = Quantitative highthroughput screen to assess conditional lethalithy of NOMO1 cells grown in RPMI1640 with untreated serum (RPMI+s) (AID 1963876); conditions: NOMO1 AML cells in RPMI+serum, CellTiter-Glo viability, 48 h; series mostly up to 45.8 µM; also: nearly all actives have a fitted effect of over 35% in size;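 as to Viability: 100% = DMSO wells and 0% = empty wells without cells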
Summary of the method: (§1)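 Each medium arm—HPLM with 10% dialyzed FBS, or RPMI1640 with 5 mM glucose and 10% untreated or dialyzed FBS—was screened against an 11-point, 3-fold compound titration for 48 h at 37 °C, with CellTiter-Glo luminescence as endpoint.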

[4] = Quantitative highthroughput screen to assess conditional lethalithy of NOMO1 cells grown in RPMI1640 with dialyzed fetal bovine serum (RPMI+ds) (AID 1963877); conditions: NOMO1 in RPMI+dialyzed FBS viability, ATP luminescence, 48 h; series mostly up to 45.8 µM; also: nearly all actives have a fitted effect of over 30% in size;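 as to Viability: 100% = DMSO control wells and 0% = empty wells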
Summary of the method: as §1

[5] = Quantitative highthroughput screen to assess conditional lethalithy of NOMO1 cells grown in Human Plasma-Like Medium with dialyzed fetal bovine serum (HPLM+ds) (AID 1963878); conditions: NOMO1 AML cells in HPLM+ds, CellTiter-Glo viability, 48 h; series mostly up to 45.8 µM; also: nearly all actives have a fitted effect of over 35% in size;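 as to Viability: 100% = DMSO wells and 0% = empty wells on each plate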
Summary of the method: as §1

[6] = Quantitative highthroughput screen to assess conditional lethalithy of P12 Ichikawa cells grown in Human Plasma-Like Medium with dialyzed fetal bovine serum (HPLM+ds) (AID 1963879); conditions: ATP luminescence, 48 h; Potency: viability; series mostly up to 45.8 µM; also: nearly all actives have a fitted effect of over 35% in size
Summary of the method: as §1

[7] = Quantitative highthroughput screen to assess conditional lethalithy of P12 Ichikawa cells grown in RPMI1640 with dialyzed fetal bovine serum (RPMI+ds) (AID 1963880); conditions: ATP luminescence, 48 h; Potency: P12-Ichikawa viability; series mostly up to 45.8 µM; also: nearly all actives have a fitted effect of over 35% in size;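 as to Viability: 100% = DMSO wells and 0% = empty wells on each plate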
Summary of the method: as §1

[8] = Quantitative highthroughput screen to assess conditional lethalithy of P12 Ichikawa cells grown in RPMI1640 with untreated serum (RPMI+s) (AID 1963881); conditions: ATP luminescence, 48 h; Potency: viability; series mostly up to 45.8 µM; also: nearly all actives have a fitted effect of over 35% in size;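 as to Viability: 100% = DMSO wells and 0% = empty wells without cells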
Summary of the method: as §1

[9] = Quantitative highthroughput screen to assess conditional lethalithy of SEM cells grown in Human Plasma-Like Medium with dialyzed fetal bovine serum (HPLM+ds) (AID 1963882); conditions: SEM B-ALL cells in HPLM+ds, CellTiter-Glo viability, 48 h; series mostly up to 45.8 µM; also: nearly all actives have a fitted effect of over 35% in size
Summary of the method: as §1

[10] = Quantitative highthroughput screen to assess conditional lethalithy of SEM cells grown in RPMI1640 with unreated serum (RPMI+s) (AID 1963883); conditions: SEM B-ALL cells, CellTiter-Glo viability, 48 h; series mostly up to 45.8 µM; also: nearly all actives have a fitted effect of over 35% in size;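 as to Viability: 100% = DMSO wells and 0% = empty wells without cells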
Summary of the method: as §1

[11] = Quantitative highthroughput screen to assess conditional lethalithy of SEM cells grown in RPMI1640 with dialyzed fetal bovine serum (RPMI+ds) (AID 1963884); conditions: SEM B-ALL cells, RPMI+dialyzed FBS, CellTiter-Glo viability, 48 h; series mostly up to 45.8 µM; also: nearly all actives have a fitted effect of over 35% in size;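 as to Viability: 100% = DMSO control wells and 0% = empty wells without cells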
Summary of the method: as §1

[12] = Cellular viability qHTS for adrenocortical cancer (ACC) cell line SW-13 (AID 1963989); conditions: SW-13 ACC cells viability, CellTiter-Glo, 48 h; activity (max response): hits give low values; also: nearly all actives have a fitted effect of over 65% in size;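 as to activity (max response): cells grown in serum-free medium with ITS supplement; % is scaled to controls: 0 for no effect and ±100 for the full control effect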
Summary of the method: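 Here, serum-free SW-13 cultures were dosed up to 46 uM. Following 48 h, ATP-dependent luminescence (CellTiter-Glo) reported viable cells, and logistic modeling produced IC50 values.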

[13] = Cellular viability qHTS for adrenocortical cancer (ACC) cell line NCI-H295R (AID 1963990); conditions: CellTiter-Glo ATP luminescence, 48 h; series mostly up to 46.1 µM; also: nearly all actives have a fitted effect of over 60% in size
Summary of the method: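 Viability of NCI-H295R after 48 h of treatment (final up to 46 uM) measured through cellular ATP luminescence.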
Potency is read from the fitted curve at half-maximal effect.

Cc1cccc(CN2CCN(C(c3ccccc3)c3ccc(Cl)cc3)CC2)c1 (configuration not stated)
inactive: Potency [3] | Potency [4] | Potency [5] | Potency [6] | Potency [7] | Potency [8] | Potency [9] | Potency [10] | Potency [11]
active: Potency [1] 20.9 µM | Potency [2] 11.9 µM and 26.3 µM | Potency [12] 3.26 µM and 28.2 µM

CC1C(=O)OCC2=CCN3CCC(OC(=O)C(C)(O)C1(C)O)C23 (configuration not stated)
inactive: Potency [1] | Potency [2]

CC(C)NCC(O)c1ccc(NS(C)(=O)=O)cc1 (configuration not stated)
inactive: Potency [1] | Potency [2] | Potency [3] | Potency [4] | Potency [5] | Potency [6] | Potency [7] | Potency [8] | Potency [9] | Potency [10] | Potency [11] | activity (max response) [12] 2.53%

C[C@H](NC(c1cccc2[nH]c(=O)c(=O)[nH]c12)P(=O)(O)O)c1ccc(Br)cc1 (some centres not stated)
active: Potency [2] 14.6 µM
inactive: Potency [1]

CCCC(NC(=O)/C(C#N)=C/c1cccc(Br)n1)c1ccccc1 (configuration not stated)
active: Potency [1] 13 µM | Potency [2] 9.2 µM

CCOC(=O)C1=C(N)Oc2ccc(Cl)cc2C1C(C#N)C(=O)OCC (configuration not stated)
inactive: Potency [1] | Potency [2]

CN1CCN(c2c(F)cc3c(=O)c(C(=O)O)cn(CCF)c3c2F)CC1
inactive: Potency [1] | Potency [2] | Potency [3] | Potency [4] | Potency [5] | Potency [6] | Potency [7] | Potency [8] | Potency [9] | Potency [10] | Potency [11]

C=C1C(OC(C)=O)C(=O)C2C(C)(C)C(O)CCC2(C)C1CC(OC(C)=O)/C(C)=C/COC(C)=O (configuration not stated)
inactive: Potency [1] | Potency [2]

COc1ccc(C2CC(c3ccccc3)=NN2c2ccc(S(N)(=O)=O)cc2)cc1 (configuration not stated)
active: Potency [1] 20.9 µM | Potency [2] 18.6 µM | Potency [3] 4.18 µM | Potency [4] 4.18 µM | Potency [5] 2.64 µM | Potency [6] 6.62 µM | Potency [7] 3.72 µM | Potency [8] 4.18 µM | Potency [9] 2.35 µM | Potency [10] 1.18 µM | Potency [11] 1.66 µM

CN(C1CCc2c(c3ccccc3n2CC(=O)O)C1)S(=O)(=O)c1ccc(F)cc1 (configuration not stated)
active: Potency [3] 7.43 µM | Potency [4] 7.43 µM | Potency [5] 5.9 µM | Potency [6] 8.33 µM | Potency [7] 14.8 µM | Potency [8] 9.35 µM
inactive: Potency [1] | Potency [2] | Potency [9]

CN1c2c(nc(N)[nH]c2=O)NC[C@@H]1CNc1ccc(C(=O)N[C@@H](CCC(=O)O)C(=O)O)cc1
inactive: Potency [1] | Potency [2]

CC(=O)C1=C(C)N(c2cccc(C(F)(F)F)c2)C(=O)N[C@H]1c1ccc(C#N)nc1
inactive: viability (% of control) [1] 83.3% [at 9.25 µM] | viability, % of control [2] 87% [at 9.25 µM]

CC(C)c1cnn2c(NCc3ccccc3)cc(N[C@@H](CO)[C@H](O)CO)nc12
active: Potency [1] 1.03 µM and 332 nM | Potency [2] 820 nM and 263 nM | Potency [3] 0.743 µM | Potency [4] 0.743 µM | Potency [5] 0.662 µM | Potency [6] 1.32 µM | Potency [7] 1.18 µM | Potency [8] 1.05 µM | Potency [9] 0.743 µM | Potency [10] 0.59 µM | Potency [11] 0.743 µM | Potency [12] 891 nM | Potency [13] 0.631 µM
